Screens deposited in PubChem by National Center for Advancing Translational Sciences (NCATS).
The list is not random: actives were taken first. Their share in the collection is about 10%.
HP1b chromo inh – inhibitors of HP1-beta chromodomain binding to methylated histone tails. P83916. AlphaScreen HP1-beta / biotin-H3K9me3 peptide binding. Potency, µM (highest dose often 114 µM), inactives show top-dose activity change, negative = inhibition, usual class: inhibitors. actives 0.56% (n = 390,000). AID 540317; further: nearly all actives have a fitted effect of over 70% in size
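HP1-beta protein (50 nM final) preincubated 30 min at room temperature with biotinylated H3(1-18)K9me3 peptide (50 nM) in PBS pH 7.4, 0.01% Tween-20, then compound added for 30 min. AlphaScreen streptavidin donor/nickel chelate acceptor beads (10 ug/mL final), 30 min dark, luminescence read.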
G9a block – inhibitors of human histone lysine methyltransferase G9a; Q96KQ7; Potency, µM (series often up to 102 µM), for inactives: top-dose activity, negative = inhibition, actives largely listed as inhibitors; G9a H3K9 monomethylation, AlphaScreen, 2 h; actives 8.8% (n = 350,000); AID 504332; further: on the % scale 0 is the no-effect control and ±100 the full control effect; nearly all actives have a fitted effect of over 75% in size
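Step 1: enzyme (final 20 nM) with compound, 15 min RT. Step 2: substrate peptide 500 nM and SAM 20 uM, 2 h RT. Step 3: anti-H3K9me1 antibody and AlphaScreen beads, 10 min, then plate read.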
JMJD2A Tudor – JMJD2A Tudor domain (human) inhibition. O75164. AlphaScreen JMJD2A-Tudor / H3K4me3 peptide binding. Potency, µM (doses to about 114 µM), for the others: top-dose activity change, negative = inhibition, most hits filed as inhibitors. actives 4.4% (n = 390,000). AID 504339; further: on the % scale 0 is the no-effect control and ±100 the full control effect; nearly all actives have a fitted effect of over 50% in size
GLS inh – blocks human kidney-isoform glutaminase activity | GLS enzymatic activity, qHTS titration | O94925 | Potency, µM (highest dose often 45.5 µM), without a hit: at the highest dose activity change, negative = inhibition, hits mostly inhibitors | actives 0.21% (n = 410,000); further: on the % scale 0 is the no-effect control and ±100 the full control effect
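Read-out is an Amplex red fluorescence increase coupled through glutamate oxidase and HRP, measured before and after 30 min room-temperature incubation. hKGA is in 45 mM KH2PO4 (pH 8.2) with 0.02% Tween-20; glutamine added as 1mM solution.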
BAZ2B block – blocks human BAZ2B; Q9UIF8; Potency, µM (top dose mostly 114 µM), inactives show top-dose activity change, negative = inhibition, most hits filed as inhibitors; AlphaScreen BAZ2B-H3K14Ac peptide displacement; actives 4.4% (n = 360,000); further: on the % scale 0 is the no-effect control and ±100 the full control effect; nearly all actives have a fitted effect of over 60% in size
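Protein-peptide AlphaScreen: BAZ2B 50 nM, b-H3K14Ac 50 nM, 1x PBS pH 7.4 + 0.01% Tween-20. Preincubation 30 min RT; cpd 30 min RT (top 110 uM); beads 20 min RT, light-protected.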
L3MBTL1 inh – inhibitors of human L3MBTL1; Q9Y468; AlphaScreen L3MBTL1–H3K9me1 peptide binding; Potency, µM (series often up to 57.1 µM), for the others: at the highest dose activity, negative = inhibition, usual class: inhibitors; actives 0.66% (n = 230,000); further: on the % scale 0 is the no-effect control and ±100 the full control effect; nearly all actives have a fitted effect of over 60% in size
Target sequence (Q9Y468 whole entry, looked up): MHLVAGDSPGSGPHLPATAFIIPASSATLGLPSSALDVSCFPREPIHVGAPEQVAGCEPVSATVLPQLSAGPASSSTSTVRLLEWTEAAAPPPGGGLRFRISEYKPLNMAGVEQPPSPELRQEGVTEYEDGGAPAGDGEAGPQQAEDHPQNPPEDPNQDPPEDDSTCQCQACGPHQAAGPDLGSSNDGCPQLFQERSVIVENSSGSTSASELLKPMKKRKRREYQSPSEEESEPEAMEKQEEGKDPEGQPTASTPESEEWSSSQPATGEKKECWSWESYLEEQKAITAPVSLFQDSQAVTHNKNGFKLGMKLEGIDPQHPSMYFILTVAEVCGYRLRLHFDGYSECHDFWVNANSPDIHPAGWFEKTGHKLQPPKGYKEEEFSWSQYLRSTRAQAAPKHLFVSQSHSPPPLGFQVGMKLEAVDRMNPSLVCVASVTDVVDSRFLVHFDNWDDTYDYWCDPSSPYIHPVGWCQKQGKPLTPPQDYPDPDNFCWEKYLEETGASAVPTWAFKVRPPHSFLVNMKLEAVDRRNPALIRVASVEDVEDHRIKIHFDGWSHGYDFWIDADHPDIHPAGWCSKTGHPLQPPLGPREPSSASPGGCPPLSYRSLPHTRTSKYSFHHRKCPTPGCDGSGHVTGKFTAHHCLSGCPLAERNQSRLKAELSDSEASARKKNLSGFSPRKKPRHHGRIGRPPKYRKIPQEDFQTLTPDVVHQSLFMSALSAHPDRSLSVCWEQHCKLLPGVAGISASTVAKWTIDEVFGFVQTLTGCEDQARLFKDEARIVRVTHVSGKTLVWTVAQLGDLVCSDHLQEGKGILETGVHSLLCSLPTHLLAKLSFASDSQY
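Displacement of a biotinylated histone H3(1-15) peptide monomethylated at Lys9 (75 nM) from L3MBTL1 (50 nM) was measured by AlphaScreen after a 30 min room-temperature compound incubation; cefsulodin titration served as intraplate control.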
* hit, by the source's call; u = inconclusive; x = not tested or not shown; [ ] = dose if it differs, or a comment. The call rests on the fitted dose curve; in most records, active means well fitted curve in the direction sought with a large enough effect; inconclusive means small, poorly fitted or top-dose-only effect, or another doubt; inactive means no such curve, though single readings can be large; an effect the other way counts as inactive or inconclusive. Potency means the concentration at half of the fitted maximal effect.

SMILES	HP1b chromo inh	G9a block	JMJD2A Tudor	GLS inh	BAZ2B block	L3MBTL1 inh
CCCCCCCCCCCCC/C=C/[C@@H](O)[C@H](CO)NC(C)=O	x	25.0%[59 µM]	x	x	x	x
CCOc1ccc(Nc2nc(N3CCCC3)nc(N3CCN(c4ccc(OC)cc4)CC3)n2)cc1	-2.4%	u	-13.0%	8.2%	-35.1%	x
O=C(/C=C/c1cccc([N+](=O)[O-])c1)Nc1cc(C(=O)O)cc(C(=O)O)c1	u	u	17.8µM*	u	u	x
COCCCNCC(O)COc1cccc2[nH]c(C)cc12 (stereo not given)	18.8%	3.5%	-23.6%	13.2%	-14.0%	-5.7%
CC(C)(C)OC(=O)N/N=C/c1cccc([N+](=O)[O-])c1	25.5%	50.1µM*	-1.0%	6.2%	x	x
COc1ccccc1CNC(=O)c1cc2cc(C)ccc2n1C	48.0%	5.0%[59 µM]	0.3%	-0.7%	-10.0%	x
Cc1cc(C(=O)NNc2ccc(C(C)C)cc2)n(C(C)(C)C)n1	21.0%	7.94µM*	u	14.7%	u	x
CC(C)c1ccc(C(=O)NNC(=O)c2ccncc2)cc1	16.2%	-8.5%	-14.9%	23.8%	8.6%	x
CCCC1C2C(=O)N(c3ccccc3)C(=O)C2ON1c1ccccc1 (stereo not given)	31.7%	8.5%	-1.5%	-0.9%	-1.0%	x
CCCCCn1c(-c2ccc(OC)c(OC)c2)nc2ccccc21	78.7%	10.8%[59 µM]	-7.0%	-1.7%	33.0%	x
Cc1cccc(NC(=O)c2sc3nc4n(c(=O)c3c2C)N=C(c2ccc(F)cc2)CS4)c1C	7.0%	10.7%[59 µM]	-8.7%	-12.0%	-1.3%	x
Cc1cccc(C)c1NC(=O)CN(C)S(=O)(=O)c1ccc2c(c1)n(C)c(=O)c(=O)n2C	40.0%	3.2%[59 µM]	2.6%	0.2%	3.6%	x
COc1ccc(C2Nc3ccccc3C(=O)N2Cc2cccnc2)cc1COc1ccc(NC(C)=O)cc1 (stereo not given)	x	x	56.2µM*	x	x	x
Oc1ccc(C=Nc2ccc(N3CCOCC3)cc2)c(O)c1	u	1.58µM*	22.4µM*	96.6%	u	x
Cc1cc2ccccn2c1C(=O)c1ccc(F)cc1	103.6%	39.8%[59 µM]	47.3%	4.5%	16.9%	x
CC(C)(C)C1CCC(=NNC(=O)C(=O)NC2CCCCC2)CC1 (stereo not given)	15.4%	u	79.4µM*	-4.2%	-34.3%	-7.5%
Cc1ccc(/C(O)=C2\C(=O)C(=O)N(CC(C)O)C2c2ccccn2)cc1 (stereo not given)	9.7%	x	35.5µM*	-1.1%	19.2%	6.1%
COc1ccc(CNC(=O)C2CCCN2)cc1OC (stereo not given)	79.4µM*	17.8µM*	3.16µM*	-0.8%	44.7µM*	4.3%
CC(C)(C)c1ccc(CCC2OCC(C[N+]3(C)CCOCC3)O2)cc1 (stereo not given)	-5.5%	50.1µM*	u	1.9%	-19.4%	0.4%
NCCCC[C@@H]1NC(=O)[C@H](CCC(=O)O)NC(=O)c2cc([N+](=O)[O-])cc(I)c2SC[C@@H](C(=O)NCC(N)=O)NC1=O	23.8%	3.16µM*	22.4µM*	-4.5%	u	6.8%
CN1C(=O)C(Cc2cnc[nH]2)NC1=S (stereo not given)	12.0%	28.2µM*	-17.4%	8.0%	-21.9%	x
Cc1ccc(C(=O)c2cn(Cc3cccc(C)c3)c3nc(C)ccc3c2=O)cc1	28.2%	-27.2%[59 µM]	-12.3%	-4.4%	-16.7%	x
COc1cc(OC)cc(C(=O)Nc2nc(CC(=O)NC(C)c3ccccc3)cs2)c1 (stereo not given)	0.2%	u	-32.4%	1.6%	50.1µM*	-10.4%
CN1CCN(C(=S)c2ccc(-c3cccc([N+](=O)[O-])c3)o2)CC1	-28.9%	39.8µM*	50.1µM*	6.2%	u	-13.8%
C/C1=C2/[N-]C(C(CC(N)=O)[C@@]2(C)CCC(=O)NCC(C)OP(=O)([O-])O[C@H]2[C@@H](O)[C@@H](n3cnc4cc(C)c(C)cc43)O[C@@H]2CO)[C@]2(C)N=C(/C(C)=C3N=C(/C=C4N=C1C(CCC(N)=O)C\4(C)C)[C@@H](CCC(N)=O)[C@]\3(C)CC(N)=O)[C@@H](CCC(N)=O)[C@]2(C)CC(N)=O.CC(=O)O.[Co] (stereo not given in full)	x	u	x	-14.1%	x	x
SMILES	HP1b chromo inh	G9a block	JMJD2A Tudor	GLS inh	BAZ2B block	L3MBTL1 inh
CC(C)(C)c1cc(CCC(=O)N2CCC2)cc(C(C)(C)C)c1O	30.7%	100.1%	-6.0%	-17.9%	89.1µM*	x
CCCCn1c(N)c(N(CCC(C)C)C(=O)C2CC(=O)N(c3cccc(SC)c3)C2)c(=O)[nH]c1=O (stereo not given)	30.0%	14.1µM*	-13.1%	-2.6%	-4.2%	-11.0%
CC1=C(C)C(c2ccccc2)NC(=S)N1 (stereo not given)	32.3%	u	3.3%	6.2%	-24.1%	-9.2%
C=CCOc1c(Br)cc(CNn2c(C)n[nH]c2=S)cc1OC	u	11.2µM*	89.1µM*	38.4%	-30.4%	-8.0%
Cc1ccccc1NN=Nc1nc2c([nH]1)c(=O)n(C)c(=O)n2C	u	3.98µM*	u	-3.3%	-29.9%	-0.6%
CC(=O)c1cccc(S(=O)(=O)NCCC(=O)Nc2ccc(S(N)(=O)=O)cc2)c1	35.1%	50.1µM*	8.8%	1.2%	19.3%	x
CC(=O)C(Sc1nn(C)c(=S)s1)C(=O)Nc1ccccc1 (stereo not given)	u	3.55µM*	50.1µM*	-1.1%	u	1.1%
CCOc1ccccc1C(=O)NCc1ccc2c(c1)OCO2	40.0%	8.6%[12.7 µM]	12.9%	-6.0%	-4.3%	x
Cc1cc(/C=N/Nc2ccc([N+](=O)[O-])cn2)c(C)n1-c1ccc(C(=O)O)cc1	-36.3%	50.1µM*	u	-24.0%	50.1µM*	x
O=C(CN1C(=O)CC(c2ccccc2)=Nc2ccccc21)Nc1ccc(Br)cc1	93.7%	15.7%[59 µM]	-26.3%	-5.5%	17.2%	x
CC(/C=C/c1ccco1)=N\NC(=O)c1cccnc1	9.8%	50.1µM*	-24.4%	-16.7%	-7.5%	x
COc1ccc(-c2cc(-c3ccco3)[nH]c(=O)c2C#N)cc1OC	11.8%	10µM*	u	-13.8%	56.2µM*	u
CC(=S)/C=C1\Sc2ccccc2N1C	u	u	u	15.2%	50.1µM*	-13.8%
CCOC(=O)c1ccc(OC(=O)c2cn(-c3ccc(C)cc3)c(=O)c3ccccc23)cc1	27.6%[57 µM]	-4.9%[59 µM]	-10.6%	6.6%	4.3%	x
S=c1[nH]nc(-c2cccnc2)n1-c1ccc2c(c1)OCCO2	19.4%	31.6µM*	25.1µM*	-6.0%	-11.4%	6.6%
CN(CCc1ccccn1)C(=O)CC1C(=O)NCCN1Cc1ccc(-c2ccccc2)cc1 (stereo not given)	43.0%	56.2µM*	-12.4%	-5.2%	-29.4%	-2.4%
Cc1ccc(S(=O)(=O)N(Cc2nc(-c3cccc(C)c3)no2)C2CCCCC2)cc1	49.6%	17.9%[59 µM]	14.9%	4.7%	-5.1%	x
NC(=O)c1nc(Nc2ccccc2)sc1NC(=O)c1ccccc1Br	13.5%[57 µM]	u	-11.0%	6.0%	5.5%	x
